Experimental data: PubChem BioAssay AID463173 (ICCB-Longwood Screening Facility, Harvard Medical School, 2010)
Screen size: about 52,000 compounds; about 1,700 (3.3%) were called active. This excerpt belongs to a sample that is enriched for actives. Values without a mark were called inactive. Rule as the data show it: active = survival mostly below about 52% (no sharp cut-off); inactive = mostly above about 56%.

Test system: Wild type
Assay: S. aureus survival, RN4220 and DeltatarO strains – OD600, teichoic acid synthesis inhibitors, primary screen (AID 463173)
Conditions: S. aureus RN4220 wild type/DeltatarO growth, OD600, 18 h, active compounds read low, screened at 18.75 µg/mL (by protocol)

SMILES	survival
COc1cc2c(cc1NS(=O)(=O)c1cccc(C#N)c1)n(C)c(=O)n2C	76%
CCOc1ccc(CCNC(=O)c2nn(-c3ccc(OC)c(Cl)c3)c(=O)c3c2c2ccccc2n3C)cc1OCC	88%
O=C(CCc1ccccc1)NCc1nc2cccnc2n1Cc1ccc(F)cc1	-6% (active)
Cc1ccc(C(=O)Nc2nc(-c3nnn(-c4cccc(Cl)c4C)c3C)ns2)cc1C	136%
Cc1ccc(-c2nc(CCNC(=O)C(=O)Nc3ccc(F)cc3F)cs2)cc1	63%
Cc1ccc(C)c(NC(=O)CSc2nc3ccccc3nc2N2CCOCC2)c1	76%
COc1ccc(CC(=O)N(Cc2nc(-c3ccc(C)cc3)no2)C(C)C)cc1	33%
CC(C)Oc1ccc(CNS(=O)(=O)c2cnc(N)nc2)cc1	111%
Cc1cc(C)c(S(=O)(=O)NCC(c2ccco2)N2CCN(c3ccccc3)CC2)c(C)c1 (stereo not drawn)	85%
O=C(NC1CCCC1)C(c1ccc(O)cc1)N(C(=O)Cn1nnc(-c2cccs2)n1)C1CCCC1 (stereo not drawn)	100%
O=C(Nc1ccccc1)N1CCN(C(=O)c2nsc3ccccc23)CC1	85%
CC(=O)c1ccc(N2CCN(C(=O)CCCn3c(=O)[nH]c4ccsc4c3=O)CC2)cc1	66%
O=C(NCCc1ccccc1)C1COc2ccccc2C1 (stereo not drawn)	10% (active)
COc1ccc(Cl)cc1NC(=O)c1cc2nc(-c3ccc4c(c3)OCO4)cc(C(F)(F)F)n2n1	65%
CCOCCCN(Cc1ccco1)C(=O)c1cc2c(s1)-c1c(C)cccc1OC2	12% (active)
Cc1ccc(NC(=O)c2ccccc2Br)c(C(=O)c2ccccc2)c1	25%
Cc1cc(C)cc(-n2ccn(CC(=O)Nc3ccccc3F)c(=O)c2=O)c1	82%

SMILES	survival
Cc1ccc(-c2nnn3c2nc(N2CCC(C)CC2)c2ccccc23)cc1	-2% (active)
CCOc1ccc(NC(=O)Cn2nc(Cc3ccncc3)c3ccccc3c2=O)cc1	108%
COc1ccc(CC(=O)NCc2ccc3c(c2)CCN3C(=O)c2cccc(C)c2)cc1	-6% (active)
CN(C)CCCNc1cc(N2CCN(C3CCCCC3)CC2)c2noc3c2c1C(=O)c1ccccc1-3	72%
CCCCNC(=O)CSc1nc2ccccc2nc1Cc1ccc(C)cc1	72%
O=C(Cc1ccccc1)Nc1cccnc1	116%
COC(=O)c1ccccc1NC(=O)C1=C(C)C(=O)OC12CCCCCC2	91%
CSc1nnc2n(-c3cccc(C)c3)c(=O)c3c4c(sc3n12)CCCC4	79%
COc1cc(-c2nnn(CC(=O)Nc3ccc(OC(F)(F)F)cc3)n2)cc(OC)c1OC	92%
CCOC(=O)c1ccc(N2C(=O)c3n[nH]c(-c4ccco4)c3C2c2ccc(F)cc2)cc1 (stereo not drawn)	9% (active)
Cc1ccc(Nc2ncccc2C(=O)NC2CCCCC2)cc1	110%
CCN1CCN(C(c2ccccc2F)c2c(O)cc(C)n(CCOC)c2=O)CC1 (stereo not drawn)	45%
Cc1ccccc1OCC(=O)NCCN1CCCC1	113%
O=C(NCc1nc2ccccc2n1Cc1ccccc1Cl)c1ccccc1	90%
CCN1CCN(c2ncc3c(n2)CCN(Cc2ccccc2C)C3)CC1	-3% (active)
O=C(Cn1nc(-c2ccc(Cl)cc2)ccc1=O)NCCc1ccccc1	45%
